# Bioassay records: PubChem, several laboratories
# Cardio protect: protects H9c2 cardiomyocytes from peroxide injury; H2O2 injury protection, ATPLite, 2 h; protection from H2O2 cell death, % at 20 µM; 0.63% of 360,000 active;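 active means compounds giving at least 50% protection of heart cells from peroxide-induced death in the single-dose screen, raw or plate-pattern-corrected value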;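 further: 0% = DMSO wells with peroxide and 100% = DMSO wells without peroxide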
# COUP-TFII inh: blocks human COUP-TFII nuclear receptor; P24468; HEK293T NGFI-A luciferase reporter, luminescence; inhibition, % at 8.6 µM; 0.7% of 370,000 active;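 active means inhibition above a per-plate cutoff, mean inhibition of test wells between control levels plus 3 SD, cut at about 38% in these data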;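 further: cells cotransfected with COUP-TFII expression vector driving the NGFI-A reporter; 0% = median of COUP-TF2 test wells and 100% = reporter-only cells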
# Target sequence (P24468 whole entry, looked up): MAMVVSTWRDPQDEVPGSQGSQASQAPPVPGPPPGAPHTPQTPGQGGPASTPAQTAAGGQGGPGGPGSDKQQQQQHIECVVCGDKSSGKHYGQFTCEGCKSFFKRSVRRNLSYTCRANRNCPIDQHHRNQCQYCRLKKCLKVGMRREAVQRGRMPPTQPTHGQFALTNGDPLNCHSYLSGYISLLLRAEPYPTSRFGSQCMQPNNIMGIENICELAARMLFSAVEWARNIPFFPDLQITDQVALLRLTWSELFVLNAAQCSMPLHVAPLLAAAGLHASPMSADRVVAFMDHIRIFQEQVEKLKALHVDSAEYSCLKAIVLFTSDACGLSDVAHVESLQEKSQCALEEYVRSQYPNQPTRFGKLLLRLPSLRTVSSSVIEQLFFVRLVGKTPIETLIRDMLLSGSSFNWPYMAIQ
# FXN GAA850 act: frataxin GAA850 promoter activation; HEK293 lucGAA850 FXN promoter luciferase reporter, 24 h; percent of 10 µM SAHA response; activation, % at 6 µM; 0.56% of 360,000 active; AID 540364;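 active means activation above the average of all compounds screened plus 3 SD, cutoff fixed separately per campaign, cut at about 7.5% in these data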;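 further: 0% = DMSO wells and 100% = 10 µM SAHA wells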
# SMARCA2 activ: SMARCA2 function activation, primary screen. MG213 cells, MMTV-luciferase reporter, dexamethasone, overnight. activation, % at 9.1 µM. 1% of 370,000 active. AID 652017; in the data active means activation above about 7.8%;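 further: 0% = vehicle wells and 100% = reference activator wells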
# GalR3 antagonist: antagonists of human GalR3; inhibition, % at 3 µM; AID 651719; HEK293 GalR3-CNG cAMP membrane potential fluorescence; galR3 body fused to GalR1 C-terminus; 0.44% of 360,000 active;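 active means inhibition above the screen-wide average plus 3 SD, cut at about 13% in these data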;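 further: forskolin and galanin both at EC90 stimulate the cells; cAMP rise reported by CNG channel membrane potential dye signal; 0% = forskolin plus galanin with DMSO and 100% = forskolin alone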
# Target sequence (O60755 1-299 limits assumed): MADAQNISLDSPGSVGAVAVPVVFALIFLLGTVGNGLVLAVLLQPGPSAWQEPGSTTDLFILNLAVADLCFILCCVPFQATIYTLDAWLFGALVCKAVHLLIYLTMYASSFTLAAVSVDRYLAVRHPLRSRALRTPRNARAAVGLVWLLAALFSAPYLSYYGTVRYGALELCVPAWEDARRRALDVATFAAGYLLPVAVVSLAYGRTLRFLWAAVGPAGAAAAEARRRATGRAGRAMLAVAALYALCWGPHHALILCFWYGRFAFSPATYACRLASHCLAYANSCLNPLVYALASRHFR
# Gli-Sufu antag: antagonists of Gli-Sufu signaling; Sufu-KO-LIGHT fibroblasts, Gli luciferase reporter luminescence; inhibition, % at 5 µM; 0.74% of 340,000 active;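 active means inhibition above about 55%, limit read from the data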;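 further: 0% = DMSO-treated cells and 100% = wells with medium but no cells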
# Gli-Sufu confirm: Gli-SUFU antagonism confirmation, single concentration | inhibition, % at 5 µM | shares compounds with Gli-Sufu antag | 40% of 2,500 active | Sufu-KO-LIGHT cells, Gli luciferase reporter, luminescence;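 active means mean inhibition at 5 µM reaching about 45%, limit read from the data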;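 further: plate controls were DMSO-treated cells for no effect and wells lacking cells for full effect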
# Gli cytotox: cytotoxicity counter-screen for Gli-SUFU antagonists. shares compounds with Gli-Sufu antag. cytotoxicity, % at 5 µM. 32% of 2,500 active. Sufu-KO-LIGHT cells cytotoxicity, ATP luminescence;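 active means mean cytotoxicity at 5 µM above about 25%, limit read from the data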;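 further: cells exposed to compound overnight for roughly 16 to 18 hours; plate controls were DMSO wells with cells for no effect and medium without cells for full effect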
# Wnt3a cs: Wnt3a reporter inhibition counter-screen; shares compounds with Gli-Sufu antag; Wnt-LIGHT cells, Wnt3a-driven luciferase reporter, luminescence; inhibition, % at 6.25 µM; 20% of 2,500 active;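 active means mean inhibition above about 25%, limit read from the data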
# An asterisk follows results filed as active; . = no result given. Rows were chosen to be rich in hits. Some 3.4% of all compounds tested hit in one or more screens of this group.
SMILES,Cardio protect,COUP-TFII inh,FXN GAA850 act,SMARCA2 activ,GalR3 antagonist,Gli-Sufu antag,Gli-Sufu confirm,Gli cytotox,Wnt3a cs
O=C(CSc1nnc(-c2ccco2)o1)c1ccc([N+](=O)[O-])cc1,0.6,-10.5,-0.3,-2.2,1.4,.,.,.,.
COC(=O)c1cc(C(=O)N2CCN(c3ccccc3OC)CC2)cc([N+](=O)[O-])c1,1.4,-5.4,-0.9,-0.2,-3.8,51.5,39.4,50.1*,-36.7
COc1cc2ccc(=O)oc2c(O[C@@H]2O[C@H](CO)[C@@H](O)[C@H](O)[C@H]2O)c1O,-2.3,-2.1,0.7,0.6,-1.1,3.1,21.5,6.0,-3.6
C[C@@H]1[C@@H](Sc2ccccc2)CC(=O)O[C@@H]1c1ccc(-c2ccccc2)cc1,-10.7,6.9,3.8,0.1,-4.0,6.3,.,.,.
CC(=O)NC(c1ccc(F)c(F)c1)c1nc(-c2ccc(C)c(C)c2)cs1 (centres undefined),-7.2,-0.7,-0.7,0.2,0.9,.,.,.,.
COc1cc(C)c(C)cc1S(=O)(=O)N1CCN(Cc2ccccc2)CC1,-6.3,15.8,1.7,-1.4,1.5,50.4,18.2,-4.2,13.6
COc1ccc(C2C=C(C)Nc3nc4ccccc4n32)cc1 (centres undefined),12.6,-16.9,5.6,2.6,-1.4,98.1*,9.1,24.2,-26.1
Cc1ccc(CS(=O)(=O)CCC(=O)NCc2ccccc2Cl)cc1,-1.0,20.7,-1.0,-1.6,-6.4,53.2,8.2,22.4,-16.4
O=[N+]([O-])c1ccc(N2CCN(C(=S)NCc3ccc(Cl)cc3)CC2)cc1,-11.1,23.6,-1.1,-7.5,-10.2,57.8*,42.9,7.6,-56.5
Cc1c(C(=O)N2CCN(Cc3ccccc3)CC2)oc2c1C(=O)CC(C)(C)C2,-1.1,-2.9,-1.2,-0.3,3.0,51.6,14.8,12.6,-44.4
COc1ccc(C(=O)NC2CC3CCCC(C2)N3Cc2ccccc2)cc1OC (centres undefined),7.7,9.7,0.0,-2.3,-9.2,57.3*,10.9,-4.5,-29.0
COc1ccc2c(c1)Cc1sc(NC(=O)c3ccco3)nc1-2,1.5,-21.0,4.2,5.3,-2.3,16.6,.,.,.
COc1ccc(/C=C/C(=O)c2cc(F)ccc2OC(=O)c2ccccc2)cc1OC,0.1,-105.4,3.9,-2.6,10.4,50.4,60.4*,49.5*,16.3
O=C(CCNc1ccc(F)cc1)c1cccc([N+](=O)[O-])c1,-10.3,9.2,1.1,2.0,-5.3,0.4,.,.,.
COc1cc(OC)c(CN2CCC(Cc3ccccc3)CC2)cc1Br,1.4,-34.2,-1.5,-1.8,-14.5,52.7,22.7,20.8,-36.1
O=C(CCCn1nnnc1CN1CCOCC1)N1CCC(c2ccc(F)cc2)C1 (centres undefined),1.9,12.1,-1.3,-0.6,-1.3,97.1*,21.3,10.4,-26.7
c1ccc(-c2nn(-c3ccccc3)[n+](-c3ccccc3)n2)cc1,-15.2,31.2,-2.0,-6.1,-6.0,63.3*,66.7*,13.5,32.8*
O=C(COc1ccc([N+](=O)[O-])cc1)Nc1ccccc1N1CCCC1,-1.5,-2.7,-3.0,0.1,-6.3,19.9,.,.,.
O=C(Nc1sc2c(c1-c1nc3ccccc3s1)CCNC2)C(F)(F)F,.,-5.1,.,.,.,.,.,.,.
Cc1c(/C=N/NC(=O)c2cc(Br)ccc2O)c(=O)n(C)c(=O)n1C,1.1,-20.5,-0.4,0.1,-8.9,-1.6,.,.,.
CN1CCN(C(=O)CCNC(=O)Cn2ccc3ccccc3c2=O)CC1,2.0,-5.5,1.0,-2.2,-4.2,99.5*,9.5,1.9,-8.8
COc1cc(NC(=O)C2CCCN(S(=O)(=O)c3ccccc3)C2)cc(OC)c1 (centres undefined),.,14.0,.,-1.6,.,.,.,.,.
COc1ccc(-c2nc(-c3ccccn3)ncc2S(C)(=O)=O)cc1,1.9,-4.9,1.2,-0.1,-2.9,-10.4,.,.,.
N#Cc1ccccc1OCC(=O)OCC(=O)NC1CCCC1,3.5,7.3,2.0,-3.5,-7.2,-18.9,.,.,.
CC(=O)N1CCC(C(=O)N2CCN(S(=O)(=O)c3ccc(Cl)s3)CC2)CC1,1.2,14.4,1.7,2.5,0.8,97.0*,15.2,22.0,11.4
SMILES,Cardio protect,COUP-TFII inh,FXN GAA850 act,SMARCA2 activ,GalR3 antagonist,Gli-Sufu antag,Gli-Sufu confirm,Gli cytotox,Wnt3a cs
COC(=O)CNC(=O)CNC(=O)c1nn(-c2ccc(OC)c(OC)c2)c(=O)c2ccccc12,-9.0,6.5,-0.1,-0.2,-8.0,52.4,9.8,-4.3,10.5
CCC1(OC(=O)CN(C)C)C(=O)OCc2c1cc1n(c2=O)Cc2cc3c(N)cccc3nc2-1 (centres undefined),0.8,.,-14.4,.,.,64.2*,62.5*,35.6*,-60.6
COc1ccccc1CNC(=O)CCS(=O)(=O)Cc1ccc(C)cc1,1.5,-4.5,-0.8,-1.0,-6.1,-9.1,.,.,.
COc1cc(/C=C/C(=O)Nc2nc3ccc(S(=O)(=O)N(C)C)cc3s2)cc(OC)c1OC,22.3,-3.8,0.5,0.3,0.9,19.5,.,.,.
O=C(Cc1cccs1)Nc1ccc2c(c1)C(=O)OC2,-1.8,-24.2,-0.6,-3.6,-5.2,99.0*,14.8,4.8,1.6
CCOc1ccccc1N(C)S(=O)(=O)c1ccc2c(c1)CC(C)N2C(=O)C1CC1 (centres undefined),2.9,4.2,-2.5,-0.5,-6.4,60.3*,15.8,12.5,-45.6
CC1(C)CC(=O)C2=C(C1)OC(c1ccc(O)cc1)C(C#N)=C2N (centres undefined),5.0,13.9,-3.8,-1.6,-2.8,50.9,10.6,2.4,-6.4
Oc1ccc2ccccc2c1C=Nc1ccccc1Br,18.9,-24.9,-0.1,-2.0,7.0,1.6,.,.,.
CCc1ccccc1NC(=S)N(CCCN1CCN(C)CC1)Cc1cccs1,-1.4,-2.1,1.6,-1.2,-1.6,54.1,16.9,3.7,13.7
CCOC(=O)C1(CCOc2ccccc2)CCN(Cc2cccc(-n3cccn3)c2)CC1,-9.7,14.7,-5.0,-2.3,-9.5,52.1,35.2,8.2,-62.1
CCOC(=O)c1sc(NC(=O)c2cc(-c3ccc(C)cc3)nc3ccccc23)c(C#N)c1C,-16.8,20.4,0.7,-3.8,-1.2,41.3,.,.,.
COc1ccc(-n2nnnc2SCC(=O)Nc2nnc(C)s2)cc1,-10.0,8.5,-0.7,-3.2,-5.0,58.5*,13.2,-9.5,-5.1
COc1ccc(O)c(C(=O)c2cnn(-c3ccccn3)c2)c1,-0.5,-30.1,2.3,2.8,-3.9,-7.3,.,.,.
